# Reference: the supplement of paper PMC3334620
# Whole data set: some 33,000 sequences, median “E-score (-0.5 to 0.5)” near -0.054, cut for the highest 2% near 0.39. What follows is part of a selection rich in the highest values, with near analogues and random picks from the rest.
# Molecular target: Ylr278c (UniProt Q05854)
# Experiment: PBM E-score (8-mer binding enrichment) (E-score (-0.5 to 0.5)); higher = stronger / more preferred TF binding
# Conditions: protein concentration: 200 nM; construct: GST-DNA-binding domain
# Experimental: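 Universal 'all 10-mer' protein binding microarrays (Agilent AMADID 015681) probed with GST-tagged S. cerevisiae TFs (full-length or DBD) made by in vitro transcription/translation (PURExpress), about 100-200 nM. Bound TF was detected with fluorescent anti-GST. Each ungapped 8-mer (which stands for itself and its reverse complement) is scored by the PBM enrichment score (E-score), a modified Wilcoxon-Mann-Whitney statistic from -0.5 to +0.5, computed with the Universal PBM Analysis Suite. Scale: above 0.35 generally sequence-specific binding.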
# Chain of UniProt Q05854 (Q05854 whole entry): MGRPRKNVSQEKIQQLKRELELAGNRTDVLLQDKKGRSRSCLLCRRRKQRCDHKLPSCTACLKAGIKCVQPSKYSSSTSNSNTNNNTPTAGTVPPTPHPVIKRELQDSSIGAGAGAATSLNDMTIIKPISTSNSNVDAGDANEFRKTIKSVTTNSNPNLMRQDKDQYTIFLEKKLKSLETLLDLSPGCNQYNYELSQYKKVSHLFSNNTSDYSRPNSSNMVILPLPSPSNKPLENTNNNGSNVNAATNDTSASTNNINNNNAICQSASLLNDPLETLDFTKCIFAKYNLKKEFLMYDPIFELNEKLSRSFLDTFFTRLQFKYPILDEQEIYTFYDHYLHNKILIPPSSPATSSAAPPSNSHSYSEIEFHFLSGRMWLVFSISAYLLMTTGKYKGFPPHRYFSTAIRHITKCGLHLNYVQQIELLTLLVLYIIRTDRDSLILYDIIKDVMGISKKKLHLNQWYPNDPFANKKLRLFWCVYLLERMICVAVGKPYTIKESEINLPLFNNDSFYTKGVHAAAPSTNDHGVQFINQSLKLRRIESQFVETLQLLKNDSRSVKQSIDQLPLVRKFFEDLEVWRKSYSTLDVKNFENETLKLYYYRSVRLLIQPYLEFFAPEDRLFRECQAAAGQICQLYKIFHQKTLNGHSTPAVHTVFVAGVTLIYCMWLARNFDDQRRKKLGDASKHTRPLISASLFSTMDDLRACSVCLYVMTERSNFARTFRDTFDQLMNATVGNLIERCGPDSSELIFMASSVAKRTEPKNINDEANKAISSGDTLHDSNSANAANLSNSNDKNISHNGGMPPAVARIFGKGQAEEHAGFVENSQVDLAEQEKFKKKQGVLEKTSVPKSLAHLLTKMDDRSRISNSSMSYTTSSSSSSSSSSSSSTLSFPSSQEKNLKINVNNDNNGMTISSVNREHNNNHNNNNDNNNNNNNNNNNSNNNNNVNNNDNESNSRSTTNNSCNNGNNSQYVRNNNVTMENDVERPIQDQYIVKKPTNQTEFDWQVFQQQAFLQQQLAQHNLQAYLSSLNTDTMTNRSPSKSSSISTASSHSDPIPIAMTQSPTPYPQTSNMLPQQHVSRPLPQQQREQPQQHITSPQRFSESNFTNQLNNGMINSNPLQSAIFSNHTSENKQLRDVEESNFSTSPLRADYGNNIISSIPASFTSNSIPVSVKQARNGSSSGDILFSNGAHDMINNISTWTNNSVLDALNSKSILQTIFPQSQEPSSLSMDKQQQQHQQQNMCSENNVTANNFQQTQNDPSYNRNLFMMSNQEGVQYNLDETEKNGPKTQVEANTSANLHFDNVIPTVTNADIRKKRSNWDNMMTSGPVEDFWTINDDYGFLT
row,Sequence,PBM E-score
1,ACCCGGTG,0.277
2,CACCGATA,0.194
3,ATTTCGGG,0.235
4,ACGGAATA,0.357
5,CTATGCAG,-0.166
6,ATCCCCGC,0.393
7,TGCCGAAA,0.325
8,AAATCCGG,0.474
9,AGGCTCCG,0.39
10,CTCTCCGC,0.325
11,CGGGCGTA,0.178
12,AGAGGCTA,-0.164
13,GGATCGAA,0.0293
14,CAACCGGC,0.27
15,GTCGTCGA,-0.121
16,CATCGGTC,0.15
17,AGTCTTGA,-0.247
18,CCGGCCGC,0.327
19,CTCCGGTA,0.47
20,ACCTCCAA,-0.209
21,CTATCGGC,0.239
22,CTGTCGAA,-0.289
23,AAACCGGC,0.356
24,ACGCGGAT,0.23
25,ACGGATCG,0.142

row,Sequence,PBM E-score
1,CGCGCGGA,0.398
2,CTGAACTC,-0.141
3,CGTATATA,-0.111
4,CAGGAGGA,-0.219
5,CATCGGCA,0.284
6,CCAGTAGC,0.181
7,ACGGAACG,0.271
8,CCGATCCG,0.424
9,AGGAGCGA,-0.0963
10,CCCGGGAC,0.394
11,ACCCGGCG,0.258
12,CGGAGCTA,0.42
13,AGGATGTC,-0.0871
14,CGGGAGCA,0.108
15,ACCCGGGA,0.307
16,AGTCCCGG,0.362
17,CCCAGGAG,-0.188
18,GCTAAGAC,-0.0188
19,ACTACAAA,-0.0603
20,GTGGGTGA,0.0373
21,GAAGCCAA,0.0199
22,GCCTAGCA,-0.245
23,CATGGCCG,0.224
24,ATCCGAAT,0.395
25,CGGATTAA,0.39

row,Sequence,PBM E-score
1,CAGTCCAA,-0.218
2,CGCCGATC,0.377
3,GCGGCGGA,0.453
4,ATATTCCA,0.0484
5,CGGGGTTA,0.437
6,GCTCGTTA,-0.188
7,AAGCCCGC,0.266
8,GGGTCCGA,0.366
9,CGGGCGGC,0.31
10,CCCGGGAA,0.348
11,CCCACCGC,0.225
12,CTCTCCCA,-0.148
13,AGTCCGCC,0.424
14,AGGACTCC,0.0662
15,ATCGGACA,0.419
16,CGGCGGCC,0.322
17,ATATCCGG,0.413
18,ATCTAGTC,0.0095
19,CGACCTAG,0.02
20,AATGCATT,-0.0548
21,AAATTCAA,0.0115
22,AAAAGCCT,-0.224
23,GACCCCGC,0.247
24,AGGAGATC,0.0493
25,AATTTCCT,0.0327

row,Sequence,PBM E-score
1,CGAGAATA,0.0398
2,CCGGACGA,0.406
3,CACGGACG,0.22
4,GACCTGAC,-0.198
5,ACTCGCAT,-0.0232
6,ATCGGAGG,0.426
7,AAAGAAGA,-0.0104
8,CCGCCGCA,0.266
9,TAATTCCA,-0.0294
10,ACTCCACA,-0.0234
11,GAGGCTTA,-0.0425
12,GTCAGCAA,-0.18
13,TATCCGAA,0.371
14,TGCCGGCA,0.347
15,CGACTCCG,0.406
16,GGCCGACA,0.248
17,GAGACTCC,0.249
18,CAGCTATG,-0.344
19,ACGTTCCG,0.289
20,AGTCGGGA,0.142
21,CGAACTCA,-0.0578
22,CCTCGGAG,0.456
23,GGGAATAA,0.261
24,GCGGGGTA,0.323
25,AGGCCGGC,0.342

row,Sequence,PBM E-score
1,AGCGTCTC,0.0181
2,GTCTCGGA,0.385
3,GCACCGGA,0.429
4,CAATCCGA,0.251
5,ATCCGACA,0.382
6,AACCGGCG,0.361
7,CGGATCCC,0.402
8,CGAGAAAA,-0.0264
9,CAGGAGCG,-0.00543
10,ATCCGCGC,0.251
11,ATGGTGTG,-0.23
12,AATCTCCG,0.484
13,GGTTCCGA,0.384
14,GCCAGAGC,-0.222
15,ATATGCAA,-0.0841
16,AATGTCCA,-0.115
17,AGAATTCC,0.283
18,ATCCATTC,-0.0913
19,ATACGGAT,0.256
20,CCGGCGGA,0.456
21,AGTTCCGG,0.433
22,GAAGAGAC,0.0662
23,CATTGTCC,0.314
24,AAATCCCA,-0.101
25,GCGGACCC,0.354

row,Sequence,PBM E-score
1,ACCGCGGA,0.407
2,ACGGACCG,0.335
3,ATACCCCC,0.0218
4,CTTGCAAA,0.034
5,CGTTCCGA,0.288
6,TCTCCAAA,-0.126
7,CCTAGCTA,-0.246
8,CAAACTCA,-0.0703
9,GGACTGAA,-0.00012
10,ATATCGGA,0.391
11,AGGAACTC,0.0174
12,AGGAACAG,-0.279
13,ATCCGGGA,0.332
14,GGGAATTA,0.143
15,GGGATATA,0.151
16,CGACTGAG,-0.181
17,ATCCGAGC,0.266
18,AAAATCCC,0.263
19,ACCGAACA,0.0403
20,CTTCGGAA,0.419
21,GCACTCGC,0.0715
22,GCTCGGGA,0.174
23,AGTCCGAT,0.458
24,TACGCGAA,-0.0238
25,ATCGGAAT,0.443

row,Sequence,PBM E-score
1,AGGATCCG,0.226
2,CTCGGACC,0.365
3,CTTCGGCC,0.154
4,AATATCGA,-0.0141
5,CTCCCCGC,0.288
6,AGCGACTC,-0.142
7,GAGTCCGC,0.363
8,CGGGAGGA,0.25
9,CTCGGACA,0.435
10,AGAGTCAC,-0.333
11,TGCTCCCA,-0.175
12,ATTCCGTC,0.362
13,CCAGTAGG,-0.101
14,AACGGACC,0.251
15,AAACGCCG,0.412
16,CATCCGCG,0.197
17,GGGCCGGA,0.418
18,GGCCGAAA,0.254
19,AAAGGCCG,0.37
20,AGATCGGC,0.224
21,ATTATCCA,-0.155
22,AAGTTCCT,-0.0671
23,CATCGGAG,0.457
24,GTGACGTA,-0.142
